Reference: PubChem BioAssay AID488932 (Broad Institute, 2010)
Measured potencies and affinities stand elsewhere. Values without a mark were called inactive. Activity calls are given as the source filed them.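 How the source made its calls: active means growth signal falls, with fitted half-maximal dose at most ten times the top valid dose; inconclusive means flat curve with a partial drop, or a poorly fitting curve; inactive means the rest, including compounds that raise signal.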

Assay: single-agent toxicity toward C. albicans – CaCi-2 strain, no fluconazole, dry powder, set 4, counter-screen for reversing antifungal drug resistance, dose response (AID 488932)
Settings: C. albicans CaCi-2 (fluconazole-resistant clinical isolate) growth, Alamar Blue, 48 h; series mostly up to 26 µM; activity change, negative = inhibition: at the top concentration
In the case of Cc1ccc(C(=O)N2CCN(c3ccnc4cc(Cl)ccc34)CC2)cc1, the “activity change, negative = inhibition” value is reported as 9.7%. In the case of COc1cccnc1N1CCN(C(=O)c2ccc(Cl)cc2)CC1, the “activity change, negative = inhibition” value is reported as 23.9%. In the case of O=C(C1CCCC1)N1CCN(c2ccnc3cc(Cl)ccc23)CC1, the “activity change, negative = inhibition” value is reported as 3.25%. In the case of O=C(c1ccc(Cl)cc1)N1CCN(c2ccnc3ccc(Cl)cc23)CC1, the “activity change, negative = inhibition” value is reported as 19%. For O=C(c1ccc(Cl)cc1)N1CCN(c2ccccn2)CC1, the outcome was “inactive”. In the case of O=C(c1ccc(Cl)cc1)N1CCN(c2ccnc3cc(Cl)ccc23)CC1, the outcome is reported as “inactive”. With COc1ccc(OC)c2c(C)cc(N3CCN(C(=O)c4ccc(Cl)cc4)CC3)nc12 the “activity change, negative = inhibition” value was -17.5%. With Cc1cc(N2CCN(C(=O)c3ccc(Cl)cc3)CC2)c2ccccc2n1 the “activity change, negative = inhibition” value was 32.7%. With O=C(Nc1ccc(C(F)(F)F)cc1)N1CCN(c2ccnc3cc(Cl)ccc23)CC1 the “activity change, negative = inhibition” value was 4.41%. With O=C(c1ccccc1Cl)N1CCN(c2ccnc3cc(Cl)ccc23)CC1 the “activity change, negative = inhibition” value was 20.5%. With CC(C)CC(=O)N1CCN(c2ccnc3cc(Cl)ccc23)CC1 the “activity change, negative = inhibition” value was 44.8%. In the case of O=C(c1ccc(Cl)cc1)N1CCNCC1, the “activity change, negative = inhibition” value is reported as 84.1%. For O=C(C1CC1)N1CCN(c2ccnc3cc(Cl)ccc23)CC1, the “activity change, negative = inhibition” value was 47.2%. For CC(C)C(=O)N1CCN(c2ccnc3cc(Cl)ccc23)CC1, the “activity change, negative = inhibition” value was 31.9%. In the case of O=C(c1ccc(Cl)nc1)N1CCN(c2ccnc3cc(Cl)ccc23)CC1, the “activity change, negative = inhibition” value is reported as 51%. In the case of O=C(c1ccc(Cl)c(Cl)c1)N1CCN(c2ccnc3cc(Cl)ccc23)CC1, the “activity change, negative = inhibition” value is reported as 19.6%. For O=C(Nc1ccc(Cl)cc1)N1CCN(c2ccnc3cc(Cl)ccc23)CC1, the “activity change, negative = inhibition” value was -46.6%. With COc1cccc2c(N3CCN(C(=O)c4ccc(Cl)cc4)CC3)cc(C)nc12 the “activity change, negative = inhibition” value was 60.5%.
